From PubChem BioAssay (Tox21)
“And” between values parts separate entries of the source, which are not always exact repeats. Identical values can stand only once. Results filed as inconclusive are left out. A call without a number means that no potency is given here. The source made the active and inactive calls. Unless noted, calls follow the shape of the dose curve; as a rule, active = well fitted curve in the direction sought with a large enough effect in the repeat runs; inconclusive = weak or mixed curves; inactive = no such curve, though single readings can be large; an effect the other way counts as inactive or inconclusive.

Legend:
[1] = qHTS assay for small molecule agonists of the p53 signaling pathway - cell viability (AID 651633; calls by dose curve; also: nearly all actives have a fitted effect of over 30% in size; also: potency is read from the fitted curve at half-maximal effect)
In short: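 p53RE-bla cells, seeded at 4,000 per well and rested 5 h at 37 C/5% CO2, received compounds in DMSO for 16 h at 37 C. CellTiter-Glo was then added, and luminescence was read after 30 min at room temperature to gauge cytotoxicity.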

[2] = qHTS assay for small molecule disruptors of the mitochondrial membrane potential - cell viability (AID 720634; calls by dose curve; also: nearly all actives have a fitted effect of over 20% in size; also: potency is read from the fitted curve at half-maximal effect)
In short: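 HepG2, 1 hr compound, 37 C. ATP luminescence via CellTiter-Glo, 30 min RT, same well as m-MPI.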

[3] = qHTS assay to test for compound auto fluorescence at 590 nm (red) in HepG2 cells (AID 720674)
In short: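 Compound auto-fluorescence is scored relative to Rose Bengal sodium, measured at 540/590 nm in live HepG2 cultures after 1 hr compound contact (37 C, 5% CO2).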

[4] = qHTS assay to test for compound auto fluorescence at 535 nm (green) in HepG2 cells (AID 720675)
[5] = qHTS assay to test for compound auto fluorescence at 460 nm (blue) in HEK293 cells (AID 720678)
In short: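 Intrinsic compound fluorescence is recorded in live HEK293 cultures after overnight incubation at 37C, 5% CO2, using excitation 405 nm and emission 460 nm. Values are referenced to triamterene.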

[6] = qHTS assay to test for compound auto fluorescence at 590 nm (red) in HEK293 cells (AID 720679)
In short: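 Red autofluorescence, HEK293 cells: 2,000 cells/well; attach 4-5 hr 37C; add 23 nL cpd or DMSO; incubate o/n 37C 5% CO2; read Ex540/Em590; Rose Bengal sodium reference.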

[7] = qHTS assay to test for compound auto fluorescence at 535 nm (green) in HEK293 cells (AID 720680)
[8] = qHTS assay to test for compound auto fluorescence at 460 nm (blue) in HEK293 cell free culture (AID 720681)
In short: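 Test compounds were pinned into cell-free culture medium (DMEM with 10% FBS) and fluorescence was read directly at Ex/Em 405/460 nm. Signals were expressed as fluorescence equivalents of triamterene, with DMSO vehicle as control.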

[9] = qHTS assay to test for compound auto fluorescence at 535 nm (green) in HEK293 cell free culture (AID 720682)
In short: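 Each library compound, or DMSO control, is added by pintool to medium alone, comprising DMEM and 10% FBS. Emission at 535 nm following 485 nm excitation is quantified against fluorescein.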

[10] = qHTS assay to test for compound auto fluorescence at 590 nm (red) in HEK293 cell free culture (AID 720683)
In short: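 Tox21 10K library compounds were pinned into cell-free DMEM with 10% FBS and fluorescence was read at excitation 540 nm. Activity is expressed as Rose Bengal sodium equivalency.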

[11] = qHTS assay to test for compound auto fluorescence at 590 nm (red) in HepG2 cell free culture (AID 720684)
In short: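 Red fluorescence (540 nm excitation, 590 nm emission) was measured after compound transfer into cell-free MEM supplemented with 10% FBS. Values are equivalencies against Rose Bengal sodium.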

[12] = qHTS assay to test for compound auto fluorescence at 460 nm (blue) in HepG2 cell free culture (AID 720685)
In short: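 Compound (23 nL) or DMSO pinned into cell-free MEM with 10% FBS; blue fluorescence read at 405/460 nm excitation/emission, expressed as auto-fluorescence equivalency to triamterene.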

[13] = qHTS assay to test for compound auto fluorescence at 460 nm (blue) in HepG2 cells (AID 720687)
In short: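 Cells (2,000/well in MEM with 10% FBS) attached overnight at 37 C, then were exposed to compound or DMSO for 1 hr at 37 C, 5% CO2. Fluorescence read at Ex/Em 405/460 nm, expressed as triamterene-equivalent signal.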

[14] = qHTS assay for small molecule agonists of the p53 signaling pathway (AID 651631; calls by dose curve; also: nearly all actives have a fitted effect of over 15% in size)
In short: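 Beta-lactamase reporter activity under p53 response elements was quantified in HCT-116 cells by FRET fluorescence, following 16 h incubation with test compounds at 37 °C and 2 h substrate development at room temperature.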

[15] = qHTS assay to test for compound auto fluorescence at 535 nm (green) in HepG2 cell free culture (AID 720686)
[16] = qHTS assay for small molecules that induce genotoxicity in human embryonic kidney cells expressing luciferase-tagged ATAD5 (AID 651632); also: nearly all actives have a fitted effect of over 15% in size; also: potency is read from the fitted curve at half-maximal effect
In short: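 Luminescent reporter readout, HEK293T ATAD5-luc line: 16 hr drug exposure (37C, 5% CO2) followed by Amplite, 30 min RT.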

[17] = qHTS assay for small molecules that induce genotoxicity in human embryonic kidney cells expressing luciferase-tagged ATAD5 - cell viability (AID 651634; calls by dose curve; also: nearly all actives have a fitted effect of over 25% in size)
In short: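 Viability read: CellTiter-Fluor fluorescence, 30 min at 37C. Cells: HEK293T, luciferase-tagged ATAD5. Exposure: 15.5 hr, 37C, 5% CO2, compound or DMSO vehicle.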

[18] = qHTS assay for small molecule disruptors of the mitochondrial membrane potential (AID 720635); also: potency is read from the fitted curve at half-maximal effect
In short: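 HepG2 cells (2,000/well) attached overnight at 37C, then took compound for 1 hr at 37C, 5% CO2. Mito-MPS dye was added for 30 min; fluorescence was read at 490/535 nm (monomers) and 540/590 nm (aggregates).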

[19] = biological target: Glucocorticoid receptor (Homo sapiens) (UniProt P04150); assay: qHTS assay to identify small molecule agonists of the glucocorticoid receptor (GR) signaling pathway (AID 720691; active = well fitted activation curve with a large enough effect in the signal ratio in the repeat runs, not every such curve was filed as active; the % refers to the signal ratio; also: potency is read from the fitted curve at half-maximal effect)
Chain of Glucocorticoid receptor (Homo sapiens) (P04150 whole entry, looked up): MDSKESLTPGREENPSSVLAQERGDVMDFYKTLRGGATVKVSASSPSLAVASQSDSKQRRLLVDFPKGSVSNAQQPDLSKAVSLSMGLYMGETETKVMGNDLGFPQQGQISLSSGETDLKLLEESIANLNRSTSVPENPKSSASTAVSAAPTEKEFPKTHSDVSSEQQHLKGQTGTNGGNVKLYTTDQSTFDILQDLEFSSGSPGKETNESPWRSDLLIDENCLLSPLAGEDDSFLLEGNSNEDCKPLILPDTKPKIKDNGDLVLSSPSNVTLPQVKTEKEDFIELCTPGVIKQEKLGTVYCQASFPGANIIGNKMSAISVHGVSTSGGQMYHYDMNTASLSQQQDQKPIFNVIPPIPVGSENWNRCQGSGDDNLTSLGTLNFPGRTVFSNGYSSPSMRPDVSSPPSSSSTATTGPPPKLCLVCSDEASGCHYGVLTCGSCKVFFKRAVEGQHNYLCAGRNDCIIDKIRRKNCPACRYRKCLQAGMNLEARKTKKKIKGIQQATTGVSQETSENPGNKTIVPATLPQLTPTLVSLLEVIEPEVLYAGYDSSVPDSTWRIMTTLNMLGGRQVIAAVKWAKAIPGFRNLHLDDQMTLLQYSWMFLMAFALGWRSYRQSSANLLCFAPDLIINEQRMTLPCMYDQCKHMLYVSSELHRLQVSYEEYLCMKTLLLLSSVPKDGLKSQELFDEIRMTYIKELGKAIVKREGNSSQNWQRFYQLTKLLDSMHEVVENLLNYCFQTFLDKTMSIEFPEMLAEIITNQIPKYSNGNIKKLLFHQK
In short: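 qHTS in GR-bla HeLa cells: 4 h settling at 37 C/5% CO2, 18 h compound incubation at 37 C, 2 h LiveBLAzer B/G FRET substrate at room temperature, fluorescence intensity measured.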

[20] = biological target: Glucocorticoid receptor (Homo sapiens) (UniProt P04150); assay: qHTS assay to identify small molecule antagonists of the glucocorticoid receptor (GR) signaling pathway (AID 720692; active = well fitted inhibition curve with a large enough effect in the signal ratio in the repeat runs, not every such curve was filed as active; the % refers to the signal ratio; also: potency is read from the fitted curve at half-maximal effect)
In short: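 Inhibition of glucocorticoid signalling is measured in HeLa cells with a GRE-controlled beta-lactamase reporter; cells are co-treated with compound and 5 nM dexamethasone (final) for 18 h before FRET substrate readout.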

| SMILES | Potency [1] | Potency [2] | Potency [3] | Potency [4] | outcome [5] | Potency [6] | Potency [7] | Potency [8] | Potency [9] | Potency [10] | Potency [11] | Potency [12] | Potency [13] | Potency [14] | Potency [15] | Potency [16] | Potency [17] | Potency [18] | Potency [19] | Potency [20] |
| --- | --- | --- | --- | --- | --- | --- | --- | --- | --- | --- | --- | --- | --- | --- | --- | --- | --- | --- | --- | --- |
| CC/C=C\C/C=C\C/C=C\CCCCCCCC(=O)O | inactive | inactive | inactive | inactive | inactive | inactive | inactive | inactive | inactive | inactive | inactive | inactive | inactive | – | – | – | – | – | – | – |
| NCCN | inactive | inactive | inactive | inactive | inactive | inactive | inactive | inactive | inactive | – | inactive | inactive | inactive | inactive | inactive | – | – | – | – | – |
| CCCCCCC(C)O (stereo unspecified) | inactive | inactive | inactive | inactive | inactive | inactive | inactive | inactive | inactive | inactive | inactive | inactive | inactive | – | inactive | inactive | inactive | inactive | inactive | inactive |
| FC(F)(F)C(Cl)Br (stereo unspecified) | inactive | inactive | inactive | inactive | inactive | inactive | inactive | inactive | inactive | inactive | inactive | inactive | inactive | – | – | inactive | inactive | inactive | inactive | inactive |
| OC[C@H]1O[C@@H]2O[C@H]3[C@H](O)[C@@H](O)[C@@H](O[C@H]4[C@H](O)[C@@H](O)[C@@H](O[C@H]5[C@H](O)[C@@H](O)[C@@H](O[C@H]6[C@H](O)[C@@H](O)[C@@H](O[C@H]7[C@H](O)[C@@H](O)[C@@H](O[C@H]1[C@H](O)[C@H]2O)O[C@@H]7CO)O[C@@H]6CO)O[C@@H]5CO)O[C@@H]4CO)O[C@@H]3CO | inactive | inactive | inactive | inactive | inactive | inactive | inactive | inactive | inactive | inactive | inactive | inactive | inactive | – | – | inactive | – | inactive | inactive | inactive |
| CC[C@]12CCCN3CCc4c(n(c5ccccc45)[C@@](O)(C(=O)OC)C1)[C@@H]32 | inactive | inactive | inactive | inactive | inactive | inactive | inactive | inactive | inactive | inactive | inactive | inactive | inactive | – | – | inactive | inactive | – | inactive | inactive |
| Cc1ccc(N)c([N+](=O)[O-])c1 | inactive | inactive | inactive | inactive | inactive | inactive | inactive | inactive | inactive | – | inactive | inactive | inactive | – | inactive | inactive | inactive | 54.5 µM (active) | inactive | inactive |
| CCC(=O)O[C@H]1[C@H](O[C@@H]2[C@@H](C)[C@H](O[C@H]3C[C@@](C)(OC)[C@@H](O)[C@H](C)O3)[C@@H](C)C(=O)O[C@H](CC)[C@@](C)(O)[C@H](O)[C@@H](C)C(=O)[C@H](C)C[C@@]2(C)O)O[C@H](C)C[C@@H]1N(C)C | 13.3 µM (active) | inactive | inactive | inactive | inactive | inactive | inactive | inactive | inactive | inactive | inactive | inactive | inactive | – | – | inactive | – | – | inactive | – |
| Oc1ccc(C(c2ccc(O)cc2)C(Cl)(Cl)Cl)cc1 | 68.3 µM (active) | inactive | inactive | inactive | inactive | inactive | inactive | inactive | inactive | inactive | inactive | inactive | inactive | – | – | inactive | inactive | 6.09 µM (active) and 6.86 µM (active) | – | 21.9 µM (active) |
| CC1(C)O[C@@H]2C[C@H]3[C@@H]4C[C@H](F)C5=CC(=O)C=C[C@]5(C)[C@@]4(F)[C@@H](O)C[C@]3(C)[C@]2(C(=O)CO)O1 | – | inactive | inactive | inactive | inactive | inactive | inactive | inactive | inactive | inactive | inactive | inactive | inactive | – | inactive | inactive | inactive | inactive | 3.8 nM (active) and 1.2 nM (active) | – |
| C[N+](C)(C)CCO | inactive | inactive | inactive | inactive | inactive | inactive | inactive | inactive | inactive | – | inactive | inactive | inactive | – | inactive | inactive | – | inactive | – | – |
| CN(C)/N=N/c1nc[nH]c1C(N)=O | inactive | inactive | inactive | inactive | inactive | inactive | inactive | inactive | inactive | inactive | inactive | inactive | inactive | – | inactive | inactive | inactive | inactive | inactive | inactive |
| COc1ccc(-c2coc3cc(O)cc(O)c3c2=O)cc1 | inactive | 4.9 µM (active) and 13.7 µM (active) | inactive | inactive | inactive | inactive | inactive | inactive | inactive | inactive | inactive | inactive | inactive | – | – | 1.38 µM (active) and 3.86 µM (active) | inactive | 3.09 µM (active) and 6.86 µM (active) | inactive | – |
